Laboratory results taken from PubChem BioAssay (NCI).
The panel holds about 83,000 compounds, 20% with a hit somewhere; the sample as a whole holds those more often.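 Plates (96-well) were seeded with cells, treated with compound at one concentration, and incubated for 48 hours before percent growth was determined.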 Unmarked numbers belong to inactive results. Calls of active or inactive are those of the source. The calls were made as follows: active = growth percent below 10; inactive = the rest.

How the values were obtained:
Assay in all cases: NCI-60 one-dose screen, 48 h (100 = growth as untreated, 0 = no growth, -100 = all killed)
Conditions in all cases: 10 µM
SR leukemia = tested on: SR leukemia
RPMI-8226 leukemia = tested on: RPMI-8226 leukemia
OVCAR-8 ovarian = tested on: OVCAR-8 ovarian
OVCAR-5 ovarian = tested on: OVCAR-5 ovarian
OVCAR-4 ovarian = tested on: OVCAR-4 ovarian
SK-OV-3 ovarian = tested on: SK-OV-3 ovarian
OVCAR-3 ovarian = tested on: OVCAR-3 ovarian
HS 578T breast = tested on: HS 578T breast
NCI/ADR-RES ovarian = tested on: NCI/ADR-RES ovarian
T-47D breast = tested on: T-47D breast
BT-549 breast = tested on: BT-549 breast
MDA-MB-435 melanoma = tested on: MDA-MB-435 melanoma
SW-620 colon = tested on: SW-620 colon
MCF7 breast = tested on: MCF7 breast
HCT-116 colon = tested on: HCT-116 colon
HCC-2998 colon = tested on: HCC-2998 colon
KM12 colon = tested on: KM12 colon
IGROV1 ovarian = tested on: IGROV1 ovarian

SMILES | growth (SR leukemia) | growth (RPMI-8226 leukemia) | growth (OVCAR-8 ovarian) | growth (OVCAR-5 ovarian) | growth (OVCAR-4 ovarian) | growth (SK-OV-3 ovarian) | growth (OVCAR-3 ovarian) | growth (HS 578T breast) | growth (NCI/ADR-RES ovarian) | growth (T-47D breast) | growth (BT-549 breast) | growth (MDA-MB-435 melanoma) | growth (SW-620 colon) | growth (MCF7 breast) | growth (HCT-116 colon) | growth (HCC-2998 colon) | growth (KM12 colon) | growth (IGROV1 ovarian)
CCOc1ccc(-n2cc(-c3ccc(N(C)C)cc3)[n+]3c2CCCCC3)cc1 | 27.3% | 6.41% (active) | 12.2% | 40% | 9.15% (active) | -5.85% (active) | 21.8% | 28.5% | 92.8% | 0.571% (active) | -1.7% (active) | 15.1% | 19.1% | 5.05% (active) | 0.582% (active) | 21.3% | 14.3% | –
CC(C)CCN(CCCNc1c2c(nc3cc(Cl)ccc13)CCCC2)CCC(C)C | 7.94% (active) | 39.5% | 79.4% | – | 50.8% | 93.2% | 81.6% | 76.1% | 74.3% | 61.7% | 87% | 86.2% | 55.1% | 40% | 31.8% | 90.1% | 73.1% | 50.2%
O=[N+]([O-])c1ccc(S(=O)(=O)OCCCCOS(=O)(=O)c2ccc([N+](=O)[O-])cc2)cc1 | 100% | 106% | 108% | 103% | 108% | 115% | 105% | 105% | 98.9% | 100% | 106% | 95.1% | 102% | 95.9% | 108% | 100% | 107% | –
CCOC(=O)c1cc2c(n1Cc1cccc(OC)c1)-c1oncc1CC2 | 13.3% | 37% | 41.7% | – | 69.1% | 29.7% | -16.4% (active) | -15.6% (active) | 6.41% (active) | 38.9% | 28.3% | -23.5% (active) | 23% | 14.1% | 14.9% | 58.6% | 32.5% | 19.6%
COc1c(C)c(C)c(OC)c2c1[nH]c(=O)c1c3cccnc3cn21 | 94.8% | 108% | 111% | 122% | – | 103% | 104% | 99.5% | 110% | 94.9% | 124% | 110% | 99.3% | 88.5% | 104% | 120% | 106% | –
CCc1nn2c(-c3ccccc3)c(-c3cc(OC)c(OC)c(OC)c3)nc2s1 | 59.4% | 60.2% | 88.1% | 98.5% | 68.5% | 102% | 92% | 69.8% | 77.1% | 72.5% | 111% | 95.5% | 83.5% | 60.6% | 80.8% | 91.6% | 94.7% | –
C/C(=N\NC(=O)c1sc(=S)n(C)c1N)c1cc2ccccc2o1 | 42.6% | 42.5% | 69.6% | 74.1% | 61% | 133% | 65% | 61.6% | 49.1% | 78.2% | 87.2% | 41% | 81.3% | 34.8% | – | – | 21.5% | –
CCCCOCC(=O)NC(NP(=O)(N(C)C)N(C)C)C(Cl)(Cl)Cl (configuration not stated) | 111% | 100% | 62.8% | 109% | 116% | 124% | 98% | 113% | 105% | 7.73% (active) | 117% | 102% | 108% | 103% | 96.6% | 103% | 133% | –
Cc1ccc([P+](Cc2ccccc2)(c2ccccc2)c2ccccc2)cc1 | -11.9% (active) | -32.1% (active) | 3.59% (active) | 31.7% | 3.46% (active) | 21.3% | 19.2% | 44.8% | 101% | -3.45% (active) | -4.96% (active) | 2.32% (active) | 24.4% | 9.62% (active) | 4.1% (active) | 21.6% | 8.34% (active) | –
CC(=O)CS(C)(=O)=O | 94.8% | 105% | 105% | – | 112% | 104% | 111% | 107% | 109% | 109% | 109% | 106% | 102% | 105% | 107% | 102% | 114% | 108%
CC1(C)CCc2cc(-c3ccn(S(=O)(=O)c4ccc(Cl)cc4)n3)ccc2O1 | 45.5% | 52.1% | 86.6% | 101% | – | 91.3% | 84% | 99.5% | 69.3% | 54.1% | 88.8% | 85.8% | 87.7% | 71.3% | 61.1% | 94.3% | 77% | –
COc1ccc(C(=O)n2nc(CC(=O)NCc3ccccc3)nc2N)cc1 | 93.6% | 117% | 115% | 113% | 105% | 107% | 118% | – | 112% | 105% | 102% | 109% | 105% | 99.1% | 99.5% | 104% | 116% | –
S=C(Cc1ccc(-c2ccccc2)cc1)N1CCOCC1 | 101% | 96.5% | 102% | – | 101% | 102% | 104% | 97.8% | 103% | 85.5% | 96.6% | 98.6% | 103% | 95.3% | 98.6% | 103% | 99.3% | 113%
COC(=O)c1cnc2c(c1)Oc1ccc(Cl)cc1-c1cc(C)nn1-2 | 89.3% | 95.6% | 96% | 89% | -13.1% (active) | 76.6% | 44.5% | 56% | 70.3% | 59.9% | 83.4% | 91.3% | 66% | 83.4% | – | 92.1% | 85.8% | –
COc1ccc(C(C)=O)cc1N1C(=O)C2C(C1=O)C1(c3ccccc3)C(=O)C2(c2ccccc2)C(c2ccc(C)cc2)=C1c1ccc(C)cc1 (configuration not stated) | 8.77% (active) | 17.2% | 14.5% | – | 26.2% | 32.2% | 21.4% | 80.7% | 12.7% | 32.3% | 38.4% | 35.6% | 27.1% | 15.6% | 24.3% | 46.6% | – | 9.07% (active)
CN(C)Cc1cccs1 | 114% | 102% | 97% | 98.5% | 109% | 87.8% | 101% | – | 101% | 83.9% | 96.6% | 118% | 108% | 103% | 89% | 96.6% | 101% | –
Nc1cc(O)cc(O)c1 | 91.7% | 109% | 104% | 89.6% | 94.1% | 99.3% | 108% | – | 99.7% | 89% | 105% | 106% | 107% | 98.3% | 95.8% | 98.5% | 99.7% | –
CCCCCCN=C(N)CCCCCCCCCCC(N)=NCCCCCC | 61.7% | 28.8% | 21.8% | 49.1% | 27.6% | 31.3% | 20% | 26.6% | 84% | 12.2% | 39.4% | 38.9% | 22.4% | 14.9% | 16.5% | 35.7% | 34.8% | –
